According to PubChem BioAssay AID1159580 (chemical genetic matrix, 2015):
Hit rate of the full screen: of about 5,500 compounds, about 2,000 (36%) were called active. About 18% were inconclusive and are not listed. No stated cut-off is given here; in the data, active means normalized growth mostly below about 0.91 (no sharp cut-off); inconclusive means no clear call, values can overlap the other calls; inactive means mostly above about 0.92. Some of the results follow.

Assay: chemical genetic growth profiling, strain panel (AID 1159580);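 further: tested at 20 µM; growth read once vehicle control cultures reached saturation at 30 °C; 1 = growth at the plate median or of vehicle wells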
Details: S. cerevisiae deletion strains, growth OD

Measured: normalized growth

NC1(C(=O)O)CCc2cc(C(=O)O)ccc21 (stereo not drawn)
inactive: locus YAL040C, strain CLN3, stronger effect = lower value 0.959 | locus YER002W, strain NOP16, stronger effect = lower value 0.997 | locus YGR078C, strain PAC10, stronger effect = lower value 1.01 | locus YNL128W, strain TEP1, stronger effect = lower value 0.997 | locus YNL175C, strain NOP13, stronger effect = lower value 0.988 | locus YNL197C, strain WHI3, stronger effect = lower value 0.998 | locus YNL224C, strain SQS1, stronger effect = lower value 1.01 | locus YOR083W, strain WHI5 (second series), stronger effect = lower value 0.993
